The list is not random: actives were taken first. Their share in the collection is about 6.7%.
C diff HTS: blocks growth of Clostridium difficile. Clostridium difficile clinical isolate growth, OD600, 24 h; hits give low values. growth activity, negative = inhibition, % at 16 µg/mL (by protocol). 86,000 tested, 0.25% active;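 active means mean growth activity at or below -80% and every replicate also at or below -80%; inconclusive means mean at or below -80% but some replicate above -80%; inactive means mean growth activity above -80%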;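 further: 0% = DMSO wells and -100% = levofloxacin 16 µg/mL wells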
T cruzi growth-1: inhibitors of T. cruzi proliferation; T. cruzi beta-gal in NIH3T3, GalScreen luminescence, 90 h; inhibition, % at 8.34 µM; 77,000 tested, 5.9% active;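 active means mean inhibition above about 93%, with at least 55% of replicates each passing it, limit read from the data, passing the limit was not always enough; inconclusive means only one of those two conditions holds; inactive means neither condition holds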
Pf Dd2 inh: inhibitors of Plasmodium falciparum Dd2 growth. AID 1159554. P. falciparum Dd2 growth, SYBR Green, 72 h; hits give low values. activity change, % at 10 µM. 94,000 tested, 2.3% active; in the data active means activity change below about -80%; inconclusive means no clear call, values can overlap the other calls
T cruzi growth-2: blocks T. cruzi growth in NIH3T3 host cells; shares compounds with T cruzi growth-1; AID 651739; 5,600 tested, 72% active; inhibition, % at 8.35 µM; T. cruzi beta-gal in NIH3T3, GalScreen luminescence, 90 h;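 active means mean replicate inhibition above about 95% and at least 55% of replicates individually reaching it, limit read from the data; inconclusive means only one of the two criteria is met; inactive means neither criterion is met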
T cruzi growth-3: inhibitors of T. cruzi proliferation; shares compounds with T cruzi growth-1; T. cruzi beta-gal in NIH3T3, GalScreen luminescence, 90 h; inhibition, % at 2.09 µM; 5,600 tested, 21% active;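 active means mean inhibition above about 95%, with at least 55% of replicates also reaching it, limit read from the data; inconclusive means meets just one of the two conditions; inactive means meets neither condition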;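 further: plate controls were neutral control median for no effect and positive control median for full effect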
NIH3T3 tox: cytotoxicity in mouse NIH/3T3 fibroblasts; 5,600 tested, 14% active; shares compounds with T cruzi growth-1; NIH/3T3 viability, CellTiter-Glo ATP luminescence, 90 h; cytotoxicity (signal decrease), % at 8.35 µM;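 active means mean signal decrease across replicates above about 35% based on untreated-well scatter, with enough replicates individually passing, limit read from the data; inconclusive means no rule stated though some were filed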;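 further: 0% = median of neutral control wells and 100% = median of positive control wells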
NIH3T3 tox 2: cytotoxicity in mouse NIH/3T3 fibroblasts. AID 651744. shares compounds with T cruzi growth-1. 5,600 tested, 56% active. NIH/3T3 viability, CellTiter-Glo ATP luminescence, 90 h. inhibition, % at 24.9 µM;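 active means mean loss of cell viability signal at or above a set limit, and enough replicates individually reaching it; inconclusive means meets only the mean limit or only the replicate share; inactive means meets neither condition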;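 further: 0% = median of neutral control wells and 100% = median of positive control wells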
* = called active by the depositor.

Results for CC(C)C#Cc1ccc([C@H]2[C@H](C#N)N(C(=O)c3ccccn3)[C@H]2CO)cc1 ?
C diff HTS: -5; T cruzi growth-1: 81; Pf Dd2 inh: -3

What do the screens show for `CN1C(=O)c2cc(NC(=O)c3ccc(F)cc3)ccc2OC[C@H]2O[C@H](CC(=O)NCC3CCCCC3)CC[C@H]21`?
C diff HTS: 3; T cruzi growth-1: 38; Pf Dd2 inh: -37

Results for C[C@@H]1CN([C@@H](C)CO)C(=O)c2ccccc2-c2ccccc2CO[C@H]1CN(C)C(=O)C1CC1 ?
C diff HTS: -7; T cruzi growth-1: -1; Pf Dd2 inh: -8

What do the screens show for `COc1ccccc1NC(=O)N1CCCCN2[C@H](C1)[C@@H](c1ccc(-c3cccc(C#N)c3)cc1)[C@@H]2CO`?
C diff HTS: 6; T cruzi growth-1: 43; Pf Dd2 inh: -27

Results for N#C[C@@H]1[C@@H](c2ccccc2)[C@H](CO)N1S(=O)(=O)c1ccc(F)cc1 ?
C diff HTS: -3; T cruzi growth-1: 50; Pf Dd2 inh: 13

How did COc1ccc(S(=O)(=O)N2CCCCN3[C@H](C2)[C@@H](c2ccc(C#CC(C)C)cc2)[C@@H]3CO)cc1 do in these assays?
C diff HTS: 13; T cruzi growth-1: 105*; Pf Dd2 inh: -25; T cruzi growth-2: 102*; T cruzi growth-3: 112*; NIH3T3 tox: 22; NIH3T3 tox 2: 97*

Results for COc1cccc(NC(=O)N(C)C[C@@H]2Oc3cc(C#CC4(O)CCCC4)ccc3S(=O)(=O)N([C@@H](C)CO)C[C@@H]2C)c1 ?
C diff HTS: 5; Pf Dd2 inh: -33

How did COCc1cn(CC[C@H]2CC[C@H](NC(=O)Nc3ccccc3)[C@H](CO)O2)nn1 do in these assays?
C diff HTS: 2; T cruzi growth-1: -24; Pf Dd2 inh: 8

What do the screens show for `CC(C)CC#Cc1cnc2c(c1)C(=O)N([C@@H](C)CO)C[C@@H](C)[C@@H](CN(C)Cc1ccccc1)O2`?
T cruzi growth-1: 84; Pf Dd2 inh: -24

What do the screens show for `Cc1ccccc1S(=O)(=O)N1CC[C@@H]2[C@H](CO)Nc3ccc(-c4ccc(C#N)cc4)cc3[C@@H]21`?
C diff HTS: -3; T cruzi growth-1: inconclusive; Pf Dd2 inh: -20; T cruzi growth-2: 98*; T cruzi growth-3: 104*; NIH3T3 tox: inconclusive; NIH3T3 tox 2: 67*

How did C[C@@H]1CN([C@@H](C)CO)C(=O)Cc2cc(NC(=O)Cn3cnnn3)ccc2O[C@H]1CN(C)Cc1ccc(-c2ccccc2)cc1 do in these assays?
C diff HTS: -5; T cruzi growth-1: 48; Pf Dd2 inh: -9

What do the screens show for `Cc1noc(C)c1S(=O)(=O)N(C)C[C@@H]1OCCCC[C@@H](C)Oc2ccc(NC(=O)Nc3ccccc3)cc2C(=O)N([C@@H](C)CO)C[C@@H]1C`?
C diff HTS: 22; Pf Dd2 inh: -43

Results for C[C@H](CO)N1C[C@H](C)[C@@H](CN(C)Cc2ccc(C(=O)O)cc2)Oc2cc(C#CCC3CCCC3)ccc2S1(=O)=O ?
C diff HTS: -16; T cruzi growth-1: -35; Pf Dd2 inh: -37

Results for C[C@H]1CCCCO[C@H](CN(C)C(=O)Nc2ccc(C(F)(F)F)cc2)[C@@H](C)CN([C@@H](C)CO)C(=O)c2cc(NC(=O)Nc3cccc4ccccc34)ccc2O1 ?
C diff HTS: -19; T cruzi growth-1: 103*; Pf Dd2 inh: -83*; T cruzi growth-2: 109*; T cruzi growth-3: 109*; NIH3T3 tox: 14; NIH3T3 tox 2: 24

What do the screens show for `C[C@H]1CN([C@@H](C)CO)C(=O)c2cc(C#CC3(O)CCCC3)cnc2O[C@@H]1CN(C)C(=O)CC1CC1`?
C diff HTS: -2; T cruzi growth-1: 52; Pf Dd2 inh: 6

How did CCCC#Cc1ccc2c(c1)O[C@H](CN(C)Cc1cccnc1)[C@H](C)CN([C@H](C)CO)S2(=O)=O do in these assays?
C diff HTS: 3; T cruzi growth-1: 115*; Pf Dd2 inh: -30; T cruzi growth-2: 106*; T cruzi growth-3: 74; NIH3T3 tox: 53*; NIH3T3 tox 2: 31*

What do the screens show for `CC(=O)N(C)C[C@H]1Oc2ncc(C#CC3(O)CCCC3)cc2C(=O)N([C@H](C)CO)C[C@@H]1C`?
C diff HTS: 2; T cruzi growth-1: 12; Pf Dd2 inh: 15

Results for COc1ccccc1C#Cc1ccc([C@@H]2[C@@H](C#N)N(C(=O)C3CCC3)[C@H]2CO)cc1 ?
C diff HTS: 1; T cruzi growth-1: 97*; Pf Dd2 inh: -73; T cruzi growth-2: 104*; T cruzi growth-3: 111*; NIH3T3 tox: -24; NIH3T3 tox 2: 6

How did O=C(C[C@@H]1CC[C@H]2[C@@H](COC[C@@H](O)CN2C(=O)c2ccncc2)O1)NC1Cc2ccccc2C1 do in these assays?
C diff HTS: -1; T cruzi growth-1: 20; Pf Dd2 inh: -3

What do the screens show for `COc1ccccc1CN(C)C[C@@H]1OCc2ccccc2-c2c(n(C)c3ccccc23)C(=O)N([C@H](C)CO)C[C@@H]1C`?
C diff HTS: 67; Pf Dd2 inh: -1

Results for COc1ccccc1-c1ccc2c(c1)O[C@@H](CN(C)C(=O)c1cccnc1)[C@@H](C)CN([C@H](C)CO)S2(=O)=O ?
C diff HTS: 3; Pf Dd2 inh: 7

What do the screens show for `CC(C)NC(=O)N[C@@H]1CC[C@H](CCNC(=O)C2CC2)O[C@@H]1CO`?
C diff HTS: 7; Pf Dd2 inh: -4

What do the screens show for `C[C@H]1CN([C@@H](C)CO)C(=O)c2cccc(NC(=O)Nc3cccc4ccccc34)c2O[C@H]1CN(C)Cc1ccc(-c2ccccc2)cc1`?
C diff HTS: -4; T cruzi growth-1: 28; Pf Dd2 inh: -15

What do the screens show for `COc1cccc(-c2ccc([C@H]3[C@@H](CO)N4CCCCN(Cc5cncnc5)C[C@H]34)cc2)c1`?
C diff HTS: -10; T cruzi growth-1: 99*; Pf Dd2 inh: 4; T cruzi growth-2: 108*; T cruzi growth-3: 65; NIH3T3 tox: 27; NIH3T3 tox 2: 45*

What do the screens show for `C[C@H](CO)N1C[C@H](C)[C@H](CN(C)Cc2ccc(Oc3ccccc3)cc2)Oc2ccc(NC(=O)Nc3ccc(F)cc3)cc2CC1=O`?
C diff HTS: 37; T cruzi growth-1: 73; Pf Dd2 inh: -8

From PubChem BioAssay
